Measured values published in PubChem BioAssay AID1558 (National Center for Advancing Translational Sciences (NCATS), 2009).
Inconclusive results are not listed. Activity calls are given as the source filed them. The call rests on the fitted dose curve; in most records, active means well fitted inhibition curve with a large enough effect; inconclusive means small, poorly fitted or top-dose-only effect; inactive means flat fitted curve, though single readings scatter.

Biological target: Microtubule-associated protein tau (Homo sapiens) (UniProt P10636)
Assay: Confirmation Concentration-Response Assay for Inhibitors of Tau Fibril Formation, Thioflavin T Binding
Conditions: recombinant tau K18 P301L heparin fibrillization, ThT fluorescence; series mostly up to 100 µM
Outline: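 Heparin (20 uM final) induced fibrillization of human tau K18 P301L (15 uM unlabeled plus 0.24 uM Alexa 594-labeled, final) in 100 mM sodium acetate pH 7 with compound, 6 hr at 37 C. ThT (30 uM final) added, read after 1 hr (ex 450, em 510 nm).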

Sequence of Microtubule-associated protein tau (Homo sapiens) (P10636 561-689 P618L limits assumed): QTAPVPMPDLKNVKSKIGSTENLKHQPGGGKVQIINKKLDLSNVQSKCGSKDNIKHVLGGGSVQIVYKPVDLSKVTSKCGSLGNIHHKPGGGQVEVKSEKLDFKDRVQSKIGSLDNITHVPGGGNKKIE

SMILES | Potency
O=C(Cc1ccccc1)Nc1sc2c(c1C(=O)Nc1cccc(Cl)c1)CCCC2 | inactive
CCOC(=O)c1nn(-c2ccccc2)c(=O)c2c(NC(=O)c3ccccc3)scc12 | inactive
CCOC(=O)c1nn(-c2ccc(Cl)cc2)c(=O)c2c(N)scc12 | 2.24 µM (active)
CCc1ccc(S(=O)(=O)Nc2cc(SCC(=O)O)c(O)c3ccccc23)cc1 | 5.62 µM (active)
COc1ccc(S(=O)(=O)Nc2cc(Sc3ncn[nH]3)c(O)c3ccccc23)cc1 | 2.82 µM (active)
COc1ccc(OC)c(NC(=O)c2c(NCc3cccs3)sc3c2CCCC3)c1 | inactive
CN(C(=S)Nc1cccnc1)c1ccc(O)cc1 | 10 µM (active)
CN(c1ccccc1)S(=O)(=O)c1nnc(NC(=O)C2CCCCC2)s1 | 22.4 µM (active)
CC1CCc2c(sc(NC(=O)Cc3ccccc3)c2C(=O)Nc2ccc(Cl)cc2)C1 (stereo not given) | inactive
NC(=O)c1nn(-c2ccccc2)c(=O)c2c(N)scc12 | 4.47 µM (active)
COC(=O)c1c(NC(=O)CCCOc2cccc(C)c2)sc2c1C(C(=O)OC)CC2 (stereo not given) | 1.78 µM (active)
Nc1cc(-c2ccccc2)c[nH]c1=O | 8.91 µM (active)
NCCc1ccc(O)c(O)c1 | inactive
O=C(Nc1nnc(S(=O)(=O)Nc2ccccc2)s1)C1CCCCC1 | inactive
COc1ccc(NC(=O)C2CCN(S(=O)(=O)c3c(C)noc3/C=C/c3cccs3)CC2)cc1Cl | inactive
